# “And” between values parts separate entries of the source, which are not always exact repeats. Equal entries are not always repeated. Records with an inconclusive call do not appear. More than one record can exist for a structure, and the calls need not agree. The source made the active and inactive calls. Calls come from the whole dose curve; as a rule, active = well fitted curve in either direction with a large enough effect; inconclusive = small, poorly fitted or top-dose-only effect; inactive = flat fitted curve, though single readings scatter.
# Target: Lysosomal alpha-glucosidase (Homo sapiens) (UniProt P10253)
# Assay: Confirmation of Inhibitors and Activators of Purified Human alpha-Glucosidase (AID 2115)
# Details: purified human GAA enzyme activity; series mostly up to 76.2 µM; activity change, negative = inhibition: at the top concentration
# From the text: NIH Chemical Genomics Center [NCGC]
# NIH Molecular Libraries Probe Production centers Network [MLPCN]
# Assay Submitter (PI): Wei Zheng
# Alpha-glucosidase is responsible for hydrolysis of terminal, non-reducing 1,4-linked alpha-D-glucose residues with release of alpha-D-glucose. It is a lysosomal hydrolase that is required for the degradation of a small percentage (1-3%) of cellular glycogen in human. Deficiency of this enzyme results in glycogen-storage disease type II (GSDII), also referred to as Pompe disease, an autosomal recessive disorder. Structurally normal glycogen is accumulated in lysosomes and cytoplasm in affected patients, primarily in muscle tissues. Excessive glycogen storage within lysosomes may interrupt normal functioning of other organelles and leads to cellular injury. In turn, this leads to enlargement and dysfunction of the entire organ involved (eg, cardiomyopathy and muscle weakness).
# It has reported that the improper folding and trafficking of alpha-glucosidase resulting from the genetic mutations may account for a significant number of Pompe patients. […] We optimized this alpha-glucosidase assay in 1536-well plate format for identifying the novel small molecule inhibitors with the structures other than the sugar analogs in order to develop the new pharmacological chaperones.
# NCGC Assay Protocol Summary:
# This is a fluorogenic enzyme assay with 4-methylumbelliferyl-alpha-D-[…] as the substrate and human […] as the enzyme preparation. Upon the hydrolysis of this fluorogenic substrate, the resulting product, 1. 4-methyllumbelliferone, can be excited at 365 nm and emits at 440 nm which can be detected by a standard fluorescence plate reader. Data were normalized to the controls for basal activity (without enzyme) and 100% activity (with enzyme). The AC50 values were determined from concentration-response data modeled with the standard Hill equation.
# Assay buffer: 50 mM citric acid (titrated with potassium phosphate to pH 5.0), 0.005% Tween-20, pH 5.0. (pH 5.0 is an optimal condition for this enzyme assay)
# 1536-well assay protocol for the human alpha-glucosidase:
# (1) Add 2 ul/well of enzyme (4 nM final)
# (2) Add 23 nL compounds in DMSO solution. The final titration was 0.7 nM to 77 uM.
# (3) Add 1 ul of substrate (400 uM final)
# (4) Incubate at room temperature for 20 min.
# (5) Add 2 ul stop solution (1M NaOH and 1M Glycine mixture, pH 10)
# (6) Detect the assay plate in a ViewLux plate reader (PerkinElmer) with Ex=365 nm and Em=440nm.
# Keywords: Alpha-glucosidase, Pompe Disease, pharmacological chaperone, chaperone therapy, high throughput screening, alpha-glucosidase inhibitor, MLSMR, MLSCN, NIH Roadmap, qHTS and NCGC
Compound,"activity change, negative = inhibition",Potency
CC(=O)c1ccc(N2CCN(S(=O)(=O)c3ccc(N4CCCC4=O)cc3)CC2)cc1,-3.95% (inactive),
CC(=O)c1ccc(N2CCN(S(=O)(=O)c3ccc4c(c3)CC(=O)N4)CC2)cc1,,730 nM (active) and 749 nM (active) and 819 nM (active)
CC(=O)c1ccc(N2CCN(S(=O)(=O)c3ccc4c(c3)CCC(=O)N4)CC2)cc1,-6.19% (inactive),
O=C1Cc2cc(S(=O)(=O)N3CCNCC3)ccc2N1,-7.88% (inactive),
O=C1Cc2cc(S(=O)(=O)N3CCN(c4ccc([N+](=O)[O-])cc4)CC3)ccc2N1,,3.66 µM (active)
Cc1ccc(N2CCN(S(=O)(=O)c3ccc4c(c3)CC(=O)N4)CC2)cc1,-1.54% [at 144 µM] (inactive),
CC(=O)c1ccc(N2CCN(S(=O)(=O)c3ccc4[nH]c(=O)oc4c3)CC2)cc1,-9% (inactive),
O=C1Cc2cc(S(=O)(=O)N3CCN(c4ccc(CO)cc4)CC3)ccc2N1,,13 µM (active)
CC(=O)c1ccc(N2CCN(S(=O)(=O)c3ccc4c(c3)OCC(=O)N4)CC2)cc1,0.582% (inactive),
CC(=O)c1ccc(N2CCN(S(=O)(=O)c3cc4c(cc3Cl)NC(=O)C4)CC2)cc1,,1.63 µM (active) and 4.61 µM (active)
N#Cc1ccc(N2CCN(S(=O)(=O)c3ccc4c(c3)CC(=O)N4)CC2)cc1,,2.91 µM (active)
CC(=O)c1ccc(N2CCN(S(=O)(=O)c3ccc4c(c3)CCCN4C(C)=O)CC2)cc1,-8.63% (inactive),
CC(=O)c1ccc(N2CCN(C(=O)c3ccc4c(c3)CC(=O)N4)CC2)cc1,-3.41% (inactive),
CC(=O)c1ccc(N2CCN(S(=O)(=O)c3ccc4c(c3)oc(=O)n4C)CC2)cc1,-0.854% (inactive),
CC(=O)Nc1ccc(S(=O)(=O)N2CCN(c3ccc(C(C)=O)cc3)CC2)cc1,-7.6% (inactive),
CC(=O)c1ccc(N2CCN(S(=O)(=O)c3ccc4[nH]c(=O)[nH]c4c3)CC2)cc1,-12.1% (inactive),
O=C1Cc2cc(S(=O)(=O)N3CCN(c4ccc(O)cc4)CC3)ccc2N1,,1.88 µM (active)
CC(=O)c1ccc(N2CCN(C(=O)c3ccc4c(c3)CCC(=O)N4)CC2)cc1,-2.3% (inactive),
O=Cc1ccc(N2CCN(S(=O)(=O)c3ccc4c(c3)CC(=O)N4)CC2)cc1,,3.66 µM (active)
CC(=O)c1ccc(N2CCN(S(=O)(=O)c3ccc4c(c3)CCCC(=O)N4)CC2)cc1,-3.1% (inactive),
O=C1Cc2cc(S(=O)(=O)N3CCN(c4cccc(C(F)(F)F)c4)CC3)ccc2N1,,14.9 µM (active)
CC(=O)N1CCN(S(=O)(=O)c2ccc3c(c2)CC(=O)N3)CC1,,11.9 µM (active)
CC(=O)c1ccc(N2CCN(S(=O)(=O)c3ccc4c(c3)C(=O)OC4)CC2)cc1,-4.1% (inactive),
COc1ccc(N2CCN(S(=O)(=O)c3ccc4c(c3)CC(=O)N4)CC2)cc1,,23.7 µM (active)
CC(=O)c1ccc(N2CCN(S(=O)(=O)c3ccc4c(c3)C(Cl)(Cl)C(=O)N4)CC2)cc1,,32.6 µM (active) and inactive
CC(=O)c1ccc(N2CCN(S(=O)(=O)c3ccc4c(c3)n(C)c(=O)n4C)CC2)cc1,-4.43% (inactive),
CC(=O)c1ccc(N2CCN(S(=O)(=O)c3ccc4c(c3)CC(C)N4C(C)=O)CC2)cc1 (configuration not stated),-2.39% (inactive),

# — PubChem BioAssay (NCATS)
